Compounds without any hit were thinned out: in the full panel of roughly 83,000, 20% have a hit.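 Each cell line was grown in a 96-well plate and treated with one concentration of compound for 48 hours. Values below 10 were considered active.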 Activity calls are given as the source filed them.
tested on: SNB-19 CNS; test: NCI-60 one-dose screen, 48 h (100 = growth as untreated, 0 = no growth, -100 = all killed); details: 10 µM unless noted
Experimental: Growth inhibition of the SNB-19 human tumor cell line is measured as a screen for anti-cancer activity. Cells are grown in 96 well plates and exposed to the test compound for 48 hours. Compounds are tested at a single concentration, which is 10^-5 M for most compounds. The reported endpoint is percent growth (GI% or GIPRCNT), where numbers from 0 - 100% represent growth inhibition, and numbers from -100% - 0 represent cell death. For example, a value of 40 represents 60% growth inhibition. A value of 0 means no net growth occurred over the course of the experiment. A value of -40 indicates 40% of cells at the beginning of the experiment died by the end of the experiment. A value of -100 means all cells are dead at the end of the experiment.
NCI-60 Human Tumor Cell Lines Screen was performed using the standard one-dose NCI protocol, which is described in more detail at https://dtp.cancer.gov/discovery_development/nci-60/default.htm.
Compounds with GIPRCNT values below 10 were considered active. Activity score was based on GIPRCNT using the following formula: […]
Score is 0 for GIPRCNT values of 100 or above, 50 for GIPRCNT values of 0, and 100 for GIPRCNT values of -100.

SMILES	growth
O=C(c1c[nH]c2ccccc12)C(Sc1nc2ccccc2c(=O)[nH]1)c1ccccc1 (stereo not given)	102% (inactive)
N#CC1=C(N)n2nc(-c3ccncc3)nc2NC1c1cccc2ccccc12 (stereo not given)	92.8% (inactive)
CCCCOc1nc2c(C)cccc2cc1C1CNC(=O)c2ccccc2N1 (stereo not given)	47% (inactive)
COc1cc2nc(N3CCC[C@@H](NC4=CC(=O)c5ccccc5C4=O)C3)nc(N)c2cc1OC	-49.7% (active)
O=C(Nc1ccc(Cl)cc1)c1cc(-c2ccc(F)cc2)c2sc(=O)[nH]c2n1	19.3% (inactive)
O=S(=O)(NCCCNc1nccc(-c2c(-c3ccc(O)cc3)nc3sccn23)n1)c1ccc(F)cc1	35.1% (inactive)
CC/C=C\C[C@H]1C/C=C2/C(=O)C(Cl)=C[C@@H]2C/C=C\CCCC(=O)O1	-40.2% (active)
COc1ccc(/C=C/C(=O)/C=C/c2cc3ccc(Cl)cc3[nH]c2=O)cc1	80.9% (inactive)
COc1ccc(/C=c2\sc3n(c2=O)C2C(NN=3)N(C)C(=O)N2C)cc1 (stereo not given)	33.9% (inactive)
COc1ccc(-c2cn[nH]c2-c2cc(OC)c3c(c2)OCO3)cc1	41.7% (inactive)
CCSc1nnc(NC(=O)COc2ccc(Cl)cc2C)s1	95.2% (inactive)
O=C(c1ccccc1)C(Cl)C(Cl)c1ccccc1 (stereo not given)	92% (inactive)
CCC1CCc2nc3sc(C(=O)Nc4cccc(C)c4)c(N)c3cc2C1 (stereo not given)	86% (inactive)
COc1ccc(/C=C/c2nc(N3CCOCC3)c3cc(F)c(F)cc3n2)cc1OC	45.3% (inactive)
CC(C)C[C@H](NC(=O)[C@H](Cc1ccccc1)n1ccc(N2CCCCC2)cc1=O)B(O)O	29.2% (inactive)
Cc1c(C(=O)NCc2ccccc2)[n+](=O)c2cc(F)ccc2n1[O-]	108% (inactive)
CSc1ccccc1C#C/C=C\C#Cc1ccccc1N1CCCC1=O	88.5% (inactive)
CC(CCc1ccccc1)NC(=O)c1n[nH]c(=O)c2ccccc12 (stereo not given)	115% (inactive)
O=S(=O)(NCCCNc1cc(-c2cn(-c3ccccc3)nc2-c2cccc(O)c2)ccn1)c1ccc(Cl)cc1	43.8% (inactive)
CCC(c1cccc(Br)c1)C(C(=O)O)c1ccc(OC)cc1 (stereo not given)	104% (inactive)

SMILES	growth
CCCCCCCCCN1C(=O)/C(=c2\sc3n(c2=O)C2C(NN=3)N(CC)C(=O)N2CC)c2ccccc21 (stereo not given)	39.7% (inactive)
COc1cc(C(=O)N2CCN(C(=O)c3ccco3)CC2)c(N)cc1OCc1ccccc1	103% (inactive)
O=C1CCC/C=C\C[C@H]2C=CC(=O)/C2=C/C[C@H](C/C=C\CC(F)(F)F)O1	11.3% (inactive)
COc1cc(Cn2c(SCC(=O)Nc3ccc(Cl)cc3)nc3ccccc3c2=O)cc(OC)c1OC	63.9% (inactive)
COC1=CC(c2ccc[nH]2)=N/C1=C\c1[nH]c(C)c(C(=O)CCC(=O)Oc2ccc3c(c2)CCC2C3CC[C@]3(C)[C@@H](O)CC[C@@H]23)c1C (stereo not given in full)	37.2% (inactive)
CCNCc1ccncc1	106% (inactive)
COc1cccc(/C=C2\SC(N3CCN(c4ccccn4)CC3)=NC2=O)c1	99.4% (inactive)
O=C(Cc1c(F)cccc1Cl)Nc1ccc(S(=O)(=O)Nc2ncccn2)cc1	96% (inactive)
COC1=CC(c2ccc[nH]2)=N/C1=C\c1[nH]c(C)c(C(=O)CCCCC(=O)Oc2ccc3c(c2)CCC2C3CC[C@]3(C)[C@@H](O)CC[C@@H]23)c1C (stereo not given in full)	75.6% (inactive)
Cc1oc2nc[nH]c(=O)c2c1C(=O)/C=C/c1ccc(Cl)cc1Cl	84% (inactive)
COc1ccc(C2CC(=O)Nc3c2c(C)nn3-c2nc3ccccc3[nH]2)cc1OC (stereo not given)	84.9% (inactive)
CC1CCN(C(=O)CSc2nc3sc4c(c3c(=O)[nH]2)CCCC4)CC1	106% (inactive)
Cc1cc(Cl)ccc1OC(C)C(=O)Nc1nnc(C2CC2)s1 (stereo not given)	95.6% (inactive)
COc1cc(-c2csc(NC(=O)Nc3ccc(Cl)cc3Cl)n2)cc(OC)c1OC	41.7% (inactive)
CCCOC(=O)C1(O)CCCC1	108% (inactive)
O=C1NC(Cc2c[nH]c3ccccc23)C(=O)N1Cc1ccc(Cl)cc1 (stereo not given)	103% (inactive)
C=C1C(=O)O[C@H]2[C@H]1CC/C(Cn1cc(-c3ccccc3C(F)(F)F)nn1)=C\CC[C@@]1(C)O[C@@H]21	53.3% (inactive)
COc1cccc(/C=C/c2c(C(=O)O)cccc2[N+](=O)[O-])c1OC	105% (inactive)
Cc1cc(C)c(NC(=O)c2sc3nc4c(cc3c2N)CN(Cc2ccccc2)CC4)c(C)c1	42.9% (inactive)
CCCCCCCCCCn1cc[n+](C)c1	45.5% (inactive)
